The list is not random: actives were taken first. Their share in the collection is about 3.5%.
MITF primary = MITF inhibitors, primary screen, biochemical, AlphaScreen, human. AlphaScreen MITF homodimerization, bead proximity signal. inhibition, % at 2.6 µM. AID 1259374, 2018. Microphthalmia-associated transcription factor (Homo sapiens), O75030. 650,000 tested, 0.91% active; in the data active = inhibition above about 50%;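 also: 0% = vehicle wells with protein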
Target sequence (O75030 whole entry, looked up): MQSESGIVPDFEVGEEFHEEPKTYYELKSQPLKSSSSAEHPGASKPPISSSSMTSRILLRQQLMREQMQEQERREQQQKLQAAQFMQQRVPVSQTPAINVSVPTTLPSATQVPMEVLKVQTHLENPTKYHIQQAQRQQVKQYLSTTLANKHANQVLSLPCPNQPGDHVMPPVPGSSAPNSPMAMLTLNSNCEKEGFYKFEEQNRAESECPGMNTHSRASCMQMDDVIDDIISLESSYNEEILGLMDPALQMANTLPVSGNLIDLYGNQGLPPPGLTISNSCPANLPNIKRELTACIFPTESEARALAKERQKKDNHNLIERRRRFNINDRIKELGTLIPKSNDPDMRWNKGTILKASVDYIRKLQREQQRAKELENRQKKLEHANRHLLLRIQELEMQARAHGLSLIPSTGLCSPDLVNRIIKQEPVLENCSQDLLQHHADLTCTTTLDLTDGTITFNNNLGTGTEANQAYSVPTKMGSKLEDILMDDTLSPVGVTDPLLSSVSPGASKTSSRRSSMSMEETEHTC
GPR151 activ = activators of human GPR151, primary screen, cell-based, PathHunter beta-arrestin, luminescence; 650,000 tested, 1% active; activation, % at 11.2 µM; PathHunter beta-arrestin GPR151 cells; in the data active = activation above about 4.9%;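 also: 0% = median of compound wells and 100% = cells with positive control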
FBW7 activator = FBW7 E3 ligase activators, primary screen, biochemical, AlphaScreen, human; F-box/WD repeat-containing protein 7 (Homo sapiens), Q969H0; AlphaScreen FBW7–phospho-cyclin E peptide binding, activator screen; normalized activity (activation), % at 26.1 µM; 650,000 tested, 0.13% active; AID 1259310, 2017; in the data active = normalized activity above about 1.9%;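 also: purified mutant Fbw7 with reduced substrate affinity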
TEAD-YAP inh = TEAD-YAP interaction inhibition, primary screen, TEAD-YAP interaction inhibitor project, luminescence, HEK-TIYL cells. AID 1259422, 2018. 640,000 tested, 1.4% active. TEAD-Gal4/YAP UAS-luciferase luminescence. inhibition, % at 9.12 µM; in the data active = inhibition above about 32%;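 also: 0% = median of test compound wells and 100% = reference inhibitor wells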
Numbers without * were called inactive.

SMILES	MITF primary	GPR151 activ	FBW7 activator	TEAD-YAP inh
O=C(Nc1nc2ccccc2s1)c1ccccc1	0	-8	0	32*
CN1CCN(c2ccc(NC(=O)NC(=O)c3ccc(Cl)cc3Cl)cc2Cl)CC1	8	0	0	0
C(=N\n1cnnc1)/c1ccc2c(c1)OCO2	-1	-1	0	-1
CC1CCCCN1CCCNc1nc2ccccc2c2nc(-c3ccncc3)nn12 (stereo unspecified)	5	1	0	80*
CC(C)Cc1nc(SCCO)c2c(=O)n(C)c(=O)n(C)c2n1	6	2	0	-4
O=C(CN1C(=O)COc2ccc(Cl)cc21)NC1CCCCCC1	8	0	0	-4
COc1ccccc1C(=O)NC(=S)Nc1ccc(NC(C)=O)cc1	2	0	0	-54
CC(=O)C(C(C)=O)C1=C(Cl)C(=O)C(=O)c2ccccc21	0	0	-1	84*
CCCn1c(C)cc(C(=O)CSc2nnc(-c3ccccc3)o2)c1C	15	0	0	7
FC(F)(F)c1ccc(-c2cnnc(N3CCSCC3)n2)cc1	-5	2	0	-1
CCCCCCc1cnc(-c2ccc(Br)cc2)nc1	8	-2	0	-8
CC(C)C(C(=O)O)N1C(=O)/C(=C/C=C/c2ccco2)SC1=S (stereo unspecified)	64*	0	-1	-2
O=C(NCCc1ccccc1)c1nnc(-c2cccnc2)o1	-6	0	0	2
Cc1ccc(C)c(N2CCN(C(=O)C34CC5CC(C3)CC(n3nnc(C)n3)(C5)C4)CC2)c1	24	-1	1	37*
Cc1ccc(CN2CCN(/N=C/c3ccc(O)c(O)c3)CC2)cc1	55*	1	-1	6
CCOC(=O)c1csc2c1CCC/C2=N\O	-3	-2	0	48*
CN(C)S(=O)(=O)c1cccc(C(=O)NCCO)c1	-1	-1	0	0
O=C1NC(c2cccc(Br)c2)Nc2ccccc21 (stereo unspecified)	-10	1	0	49*
Nc1nc(Nc2ccc(N3CCOCC3)cc2)cc(Nc2nccc3ccccc23)n1	17	1	0	40*
CCCCN(C)C(=O)CSc1nc2ccccc2c(=O)n1CC1CCC(C(=O)NCCc2ccccc2)CC1 (stereo unspecified)	20	-2	1.9*	-19
CC(C)(C)C(=O)Nc1ccc(-c2nc3ncccc3o2)cc1	-2	0	0	60*
C/C(Cl)=C/Cn1c(SCC(=O)O)nc2c1c(=O)[nH]c(=O)n2C	2	0	0	1
CCOc1ccccc1NC(=O)c1ccccc1NS(C)(=O)=O	-6	0	0	10
CCN(CC)S(=O)(=O)c1ccc(-c2csc(=Nc3ccc(F)cc3)n2CCCO)cc1	24	1	0	39*
O=C(Nc1cc([N+](=O)[O-])ccc1F)c1ccc(Br)cc1	-9	3	0	39*
SMILES	MITF primary	GPR151 activ	FBW7 activator	TEAD-YAP inh
COCCn1c(SCc2ccc([N+](=O)[O-])cc2)nnc1-c1ccccc1	0	0	0	2
O=S(=O)(NCc1ccco1)c1cccc2c(S(=O)(=O)NCc3ccco3)cccc12	11	0	0	-1
CCOc1cccc(C2CC(c3cccc(OC)c3)=NC(C(C)C)N2)c1O (stereo unspecified)	3	0	0	36*
CCOc1ccc(C(Nc2ccccn2)c2ccc3cccnc3c2O)cc1 (stereo unspecified)	27	1	-1	86*
CC1=C(C(=O)OCCc2ccccc2)C(c2ccccc2[N+](=O)[O-])C2=C(CCCC2=O)N1 (stereo unspecified)	12	-1	0	48*
COc1ccc2oc(=O)c(-c3csc(Nc4ccc(F)cc4)n3)cc2c1	3	0	0	0
CC(=O)c1cccc(NC(=O)N2CCCC(C(=O)c3ccc4ccccc4c3)C2)c1 (stereo unspecified)	8	1	0	-2
CC(C)CC(=O)Nc1nnc(SCc2ccccc2F)s1	13	0	0	6
COc1ccc(CN2Cc3cc(C)ccc3OC(C)C2)cc1O (stereo unspecified)	11	-1	0	55*
O=C1NC2(CCN(Cc3cccc4cccnc34)CC2)Oc2ccccc21	-7	0	0	-6
COc1cccc(OCCn2cncn2)c1	11	-1	1	4
